Bioassay records as filed in PubChem.
In the library only some 0.43% were active in any assay of this set; here they are far more common.
aGal spleen mod – inhibitors or activators of human alpha-galactosidase in spleen homogenate. Potency, µM (highest dose often 80 µM), for inactives: at the highest dose activity change, negative = inhibition, most hits filed as inhibitors. AID 2107. 240,000 tested, 0.008% active. P06280. human spleen homogenate, 4MU-alpha-Gal fluorescence, 40 min;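 note: potency is the fitted concentration of half-maximal effect; 0% = enzyme with vehicle and -100% = no enzyme basal signal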
Target sequence (P06280 32-429 limits assumed): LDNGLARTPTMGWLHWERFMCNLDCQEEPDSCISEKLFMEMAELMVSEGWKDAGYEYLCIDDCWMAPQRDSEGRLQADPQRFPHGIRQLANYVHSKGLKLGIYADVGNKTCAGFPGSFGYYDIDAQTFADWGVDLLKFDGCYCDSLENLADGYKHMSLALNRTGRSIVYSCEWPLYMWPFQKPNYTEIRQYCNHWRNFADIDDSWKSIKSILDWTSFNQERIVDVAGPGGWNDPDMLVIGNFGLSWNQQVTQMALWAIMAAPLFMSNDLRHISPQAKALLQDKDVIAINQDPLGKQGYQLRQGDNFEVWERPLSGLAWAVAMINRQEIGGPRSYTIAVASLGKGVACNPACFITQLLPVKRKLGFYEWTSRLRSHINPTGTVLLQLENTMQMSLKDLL
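Inhibition or activation of alpha-galactosidase in human spleen homogenate is scored by 4-MU fluorescence after 40 min at 37C, pH 5.0, with 1 mM substrate. AC50s come from concentration-response fitted to the Hill equation.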
GAA spleen mod – lysosomal alpha-glucosidase (human) modulation; P10253; human spleen homogenate, 4-MU-alpha-glucoside fluorescence; Potency, µM (top dose mostly 79.9 µM), for the others: at the highest dose activity change, negative = inhibition, hits mostly inhibitors; 240,000 tested, 0.006% active;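 note: potency is the fitted concentration of half-maximal effect; 0% = enzyme with vehicle and -100% = no enzyme basal signal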
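Enzyme source: human spleen homogenate, 1 ug/well. Buffer 50 mM citric acid/K phosphate pH 5.0, 0.01% Tween-20. 4-MU-alpha-glucoside 1 mM; 37 C x 40 min; NaOH/glycine stop; fluorescence.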
GAA inh – blocks human lysosomal alpha-glucosidase; purified human GAA, 4-MU-alpha-glucoside fluorescence; Potency, µM (top dose mostly 76.9 µM), for inactives: at the highest dose activity change, negative = inhibition, most hits filed as inhibitors; 200,000 tested, 0.005% active; AID 1466;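 note: potency is the fitted concentration of half-maximal effect; plate controls were uninhibited enzyme wells for no effect and no-enzyme background for full effect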
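Read-out is 4-methylumbelliferone fluorescence (Ex 365/Em 440 nm) after NaOH/glycine stop at pH 10. Enzyme 4 nM, substrate 400 uM, pH 5.0 citrate buffer, 20 min room temperature; AC50 from Hill-equation concentration-response.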
N370S GC mod – inhibitors or activators of N370S glucocerebrosidase for Gaucher disease. AID 2101. 330,000 tested, 0.092% active. N370S GC spleen homogenate, 4MU-glucoside fluorescence. Potency, µM (series often up to 59.4 µM), without a hit: top-dose activity change, negative = inhibition, most hits filed as inhibitors;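 note: potency is the fitted concentration of half-maximal effect; 0% = full enzyme activity and -100% = no enzyme basal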
GLA inh pH 4.5 – inhibitors of human alpha-galactosidase A at pH 4.5; P06280; purified enzyme, 4-MU-alpha-Gal fluorescence, pH 4.5; activity change, negative = inhibition, % at 105 µM; 230,000 tested, under 10 active;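 note: 0% = full activity with enzyme and -100% = basal without enzyme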
GAA glycogen – alters human alpha-glucosidase cleavage of glycogen; P10253; recombinant GAA, glycogen substrate, Amplex Red glucose oxidase fluorescence; Potency, µM (highest dose often 76.4 µM), for inactives: at the top dose activity change, negative = inhibition, most hits filed as inhibitors; 300,000 tested, 0.38% active; AID 2100;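 note: potency is the fitted concentration of half-maximal effect; 0% = full enzyme reaction and -100% = no-enzyme basal signal; the screen sought inhibitors and activators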
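qHTS, 1536-well; enzyme 4 nM final; cpd up to 77 uM; substrate bovine liver glycogen 30 ug; 50 mM citrate/phosphate pH 5.0, 0.01% Tween-20; 37 C, 40 min; Amplex Red detection 45 min RT; Hill fit → AC50.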
Numbers without * were called inactive; u = inconclusive; x = no result shown; [ ] = remark or other dose. Calls come from the whole dose curve; as a rule, active = well fitted curve in the direction sought with a large enough effect; inconclusive = small, poorly fitted or top-dose-only effect, or another doubt; inactive = no such curve, though single readings can be large; an effect the other way counts as inactive or inconclusive.

SMILES | aGal spleen mod | GAA spleen mod | GAA inh | N370S GC mod | GLA inh pH 4.5 | GAA glycogen
COc1cc(-c2nc3cnccn3c2Nc2ccc(C)cc2)ccc1O | 1% | -4% | -1% | -13% | 0 | 11µM*
Cc1ccc2nc(-c3ccc(SCC(=O)N4CCc5ccccc54)nc3)[nH]c2c1 | 4% | -3% | 4% | 3.2µM* | -4 | -6%
Oc1ccc(Br)cc1C=Nc1cccn2cc(-c3ccccc3)nc12 | -10% | -2% | 11% | 4.5µM* | 8 | u
COc1ccc(N(C(=O)c2cccc(C)c2)S(=O)(=O)c2ccc3c(c2)n(C)c(=O)n3C)cc1 | x | x | x | x | x | -12%[76.3 µM]
O=C1OCC2=C1C(c1ccc(F)cc1)Sc1ccccc1N2 (centres undefined) | -1% | -8% | -8% | 18µM* | -4 | 3%
CCOc1cccc(C(=O)Nc2c(C(=O)c3ccc(OC)cc3)oc3ccccc23)c1 | x | x | x | x | x | 4%[76.3 µM]
O=C(O)/C=C/C(=O)Nc1ccc(C(=O)c2ccccc2)cc1 | 4% | 8% | 6% | 3% | -25 | -10%
COc1ccc(C)cc1NCc1cccc(OC)c1OC | -8% | -7% | u | 27% | 0 | -27%
Cc1oc2cc3oc(=O)c(CC(=O)NCc4ccccc4)c(C)c3cc2c1C | x | x | x | x | x | 2%[76.3 µM]
Cn1cnc([N+](=O)[O-])c1Nc1ccc(O)cc1 | 3% | -9% | u | 18% | -8 | 28µM*
CC(=O)n1cc(N(C(=O)CCl)c2ccc(Cl)cc2)c2ccccc21 | 6% | 0% | x | 16µM* | -8 | -9%
O=C1NN(c2ccc(Br)cc2)C(=O)/C1=C\c1ccc(O)cc1O | x | x | x | u | x | 8.9µM*
COc1cccc(CNS(=O)(=O)c2ccc(S(=O)(=O)N3CCCC3)cc2)c1 | 2% | 1% | 1% | 7% | -13 | 5µM*
O=C(O)c1cc(C(=O)O)c(C(=O)N(Cc2cccc(Oc3ccccc3)c2)[C@H]2CCCc3ccccc32)cc1C(=O)O | 7% | -8% | x | -2% | x | x
Cc1cc(NC(=O)CN2CCN(c3ccccc3O)CC2)no1 | -19% | -3% | -2% | 7% | 2 | 13µM*
Cc1ccc(-n2nc(CO)c(C(=O)NCc3cccs3)n2)cc1C | x | x | x | x | x | 12%[76.3 µM]
COC(=O)c1ccc(NC(=O)CSc2cn(CC(=O)N3CCCCC3)c3ccccc23)cc1 | x | x | x | x | x | 15%[76.3 µM]
O=C(O)c1ccccc1-c1ccccc1C(=O)Nc1ccc(F)cc1 | x | x | x | -1% | x | -1%
CN1CCc2c(n(CC(O)CNCc3ccccc3)c3ccccc23)C1=O (centres undefined) | -9% | -6% | -18% | 4% | 2 | u
COc1ccc(Br)c(C(=O)Nc2cc3c(cc2N2CCCCC2)n(C)c(=O)c(=O)n3C)c1 | x | x | x | x | x | 11%[76.3 µM]
CCOC(=O)[C@H](Cc1ccc(O)cc1)NC(=O)c1ccccc1 | 0% | 1% | x | -3% | x | x
COc1ccc(NCc2ccc(OC)c(Cn3ccnc3)c2)c(OC)c1 | x | x | x | -3% | x | 7µM*
CCOC(=O)C1CCCN(Cc2nc(N)nc(Nc3ccccc3)n2)C1 (centres undefined) | 6% | 5% | u | -12% | 3 | 4µM*
Cc1ccc2nc(-c3ccc(SCC(=O)O)nc3)[nH]c2c1 | 4% | -1% | 3% | 14% | -3 | 3%
COc1cc(OC)c(NC(=O)c2csc3c2CCC(C)C3)cc1Cl (centres undefined) | x | x | x | x | x | -3%[76.3 µM]
CCn1c(SCC(=O)c2ccc(O)c(O)c2)nnc1-c1ccccc1OC | 2% | -15% | -15% | -1% | 0 | 25µM*
Cc1ccc(Nc2c(-c3ccsc3)nc3c(C)cccn23)cc1 | x | x | x | x | x | 11µM*
Cc1cc(C(=O)NNc2ccc(C(C)C)cc2)n(C(C)(C)C)n1 | -4% | -6% | x | -2% | -1 | 28µM*
Nc1nc(N2CCN(c3ccc(Cl)cc3)CC2)n[nH]1 | 1% | -14% | 10% | -7% | -15 | u
COc1ccc(-c2cnc(NCc3ccc(C)cc3)n2C)cc1 | x | x | x | x | x | 10µM*
